# tim23-1 inh – inhibits growth of tim23-1 mutant yeast; S. cerevisiae tim23-1 growth, BacTiter-Glo luminescence, 24 h; inhibition, % at 20 µM; actives 1.3% (n = 330,000); AID 463212;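 active = growth inhibition of the mutant yeast at or above 50%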;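 also: temperature-sensitive mutant grown at 25 °C; plate controls were DMSO-treated mutant yeast for no effect and medium wells lacking yeast for full effect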
# TIM10 inh – growth inhibitors of TIM10 yeast strain | S. cerevisiae TIM10 strain growth, BacTiter-Glo luminescence, 24 h | inhibition, % at 10 µM | actives 1.4% (n = 330,000);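 active = inhibition of 40% or more at the single tested concentration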;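 also: wild-type TIM10 isogenic control strain grown at permissive 25 °C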
# V-ATPase pHluor – regulators of yeast V-ATPase proton transport; S. cerevisiae, pHLuorin cytosolic pH fluorescence; response, % at 10 µM; actives 0.37% (n = 350,000); AID 504577; in the data active = response mostly above about 7.3%, no sharp cut-off; inactive = mostly below about 5.4%; also: actives read high
# PfHsp90 yeast 2 – reduces growth (ATP signal) of yeast expressing P. falciparum Hsp90; inhibition, % at 9.4 µM; S. cerevisiae expressing PfHsp90, BacTiter-Glo ATP, 48 h; yeast lacking PDR1 and PDR3 efflux regulators; actives 0.32% (n = 310,000);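 active = every replicate shows inhibition above about 80%, whatever the replicate mean, limit read from the data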;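 also: 0% = DMSO neutral controls and 100% = 20 µM radicicol positive controls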
# tim10-1 inh – growth inhibitors of tim10-1 mutant yeast. S. cerevisiae tim10-1 ts strain growth, BacTiter-Glo, 24 h. inhibition, % at 20 µM. actives 2.2% (n = 330,000). AID 463190;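 active = inhibition of at least 40%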;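 also: mutant grown at 25 °C; 0% = DMSO wells with yeast and 100% = wells holding no yeast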
# tim10-1 conf – tim10-1 yeast growth inhibition, confirmed. inhibition, % at 20 µM. AID 463213. shares compounds with tim10-1 inh. S. cerevisiae tim10-1 ts strain growth, BacTiter-Glo, 24 h. actives 56% (n = 7,400);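 active = inhibition of yeast growth at or above a set limit in either of two repeat tests at 20 µM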;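 also: tim10-1 mutant grown at permissive 25 °C to find synthetic lethal compounds; 0% = DMSO yeast wells and 100% = medium wells without yeast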
# * = called active by the depositor; / = no result shown; ! = a repeat was not active. An excerpt weighted towards active compounds, which were near 3.7% of everything screened.
SMILES,tim23-1 inh,TIM10 inh,V-ATPase pHluor,PfHsp90 yeast 2,tim10-1 inh,tim10-1 conf
COC(=O)c1sc2nc(C)c([N+](=O)[O-])c(C)c2c1N,35.3,19.9,-3.9,9.2,49.5*,24.9
CCOc1ccc2c(c1)/C(=N/N1C(=O)c3ccccc3C1=O)C(=O)N2,16.2,22.7,1.4,31.3,17.2,/
Cn1cccc1/C=C1\SC(=Nc2cccc(O)c2)NC1=O,-9.6,7.2,-2.0,-1.3,3.4,/
Cc1cc(Nc2ccc(Cl)cc2)nc(-c2ccccc2O)n1,24.1,14.4,1.0,-19.1,25.3,/
CCOc1ccccc1N(CC(=O)Nc1ccccc1Br)S(=O)(=O)c1ccccc1,/,/,1.2,/,/,/
COc1ccc(-c2onc(C)c2C)cc1S(=O)(=O)NCCc1ccco1,36.9,-14.3,0.0,3.2,43.1*,2.4
CC(C)C[C@@H](CSc1ccc(Br)cc1)N1CCN(CC(C)C)CCC1=O,4.2,0.1,-0.8,/,40.2*,32.2*
Cc1ccc(/C=N/NC(=O)CSCc2ccc(Cl)cc2)cc1,42.2,38.8,-2.3,7.6,40.5*,24.9
CCCN1C(=O)S/C(=C\c2ccc(N3CCOCC3)o2)C1=O,23.2,34.5,0.7,16.4,45.0*,48.5*
COc1ccc(Nc2nc(N)nc(CSC(=S)N3CCN(c4ccccc4)CC3)n2)cc1,24.3,4.3,-3.3,-7.6,40.7*,9.4
Cc1cc(Cl)ccc1C(=O)C1CCCN(C(=O)c2cncs2)C1 (stereo unspecified),-168.6,-65.9,5.0,96.2*,37.2,/
Cc1ccc(C)c(-n2c(-c3ccc(Br)cc3)csc2=NC(=O)c2ccccc2F)c1,30.6,21.1,-2.7,-2.9,18.5,/
CNC(=O)C(=O)Nc1nc(C23CC4CC(CC(C4)C2)C3)cs1,1.6,6.5,-1.2,-19.1,6.4,/
COc1cccc(-c2nc(=S)c3c(n2Cc2ccco2)CCCC3)c1,16.5,20.1,2.5,-24.8,42.0*,40.1*
Cc1sc2ncnc(N3CCC(C(=O)Nc4sc5c(c4C(N)=O)CCC(C)C5)CC3)c2c1C (stereo unspecified),1.6,18.7,3.2,-53.1,18.6,/
COc1ccc(N2CCN(C(=O)NCc3ccc(OC)c(OC)c3)CC2)cc1,-4.6,-16.1,-0.1,9.4,3.1,/
CC(N=c1ccccn1C(=O)Nc1cccc(C(F)(F)F)c1)c1ccco1 (stereo unspecified),28.9,32.8,0.5,/,41.2*,32.7*
CCN(CC)C(=O)N1CCc2ccccc2C1CN1C(=O)c2ccccc2C1=O (stereo unspecified),42.0,27.7,-1.8,12.3,48.3*,21.9
COc1ccc(C(=O)/C=C2\C(=O)Nc3ccc(Br)cc32)cc1,/,/,3.8,144.2*,/,/
O=C1CC(N2CCCN(C3CC(=O)N(c4ccc(F)cc4)C3=O)CC2)C(=O)N1c1ccc(F)cc1 (stereo unspecified),35.9,22.0,-0.5,8.0,47.4*,41.8*
Cc1ccccc1NS(=O)(=O)c1cc(C(=O)NCCC2=CCCCC2)ccc1C,49.6,24.3,4.3,20.2,40.4*,25.4
COc1cccc(N2C(=O)C(c3ccccc3)=C(c3nc4ccccc4s3)C2NC(C)=O)c1 (stereo unspecified),19.4,39.1,2.8,-17.5,49.2*,42.1*
Cc1cc(SCC(=O)NN)c2cc(Br)ccc2n1,-12.2,-48.8,-0.1,1.6,-24.6,/
COc1cc2c(C#N)c(N3CCCC3)nc(N)c2c(N)n1,47.6,27.0,0.4,10.2,43.4*!,21.8
O=C(COC(=O)CCC(=O)c1cccs1)Nc1ccccc1C(F)(F)F,16.1,10.4,1.3,19.6,2.7,/
SMILES,tim23-1 inh,TIM10 inh,V-ATPase pHluor,PfHsp90 yeast 2,tim10-1 inh,tim10-1 conf
Cn1cc(C(=O)NCCN2CCN(c3cccc(Cl)c3)CC2)c2c3ccccc3n(C)c2c1=O,26.0,13.0,1.2,-47.3,46.1*,13.7
Nc1c(N2CCN(c3ccccc3)CC2)c2ccccc2oc1=O,27.5,11.5,-2.4,2.4,49.4*,27.4*
CCOC(=O)c1c(NC(=O)CCN2CCOCC2)sc2c1CC(C)(C)OC2,28.5,12.5,-2.6,-1.7,41.8*,24.9
CC(C)c1ccc(N=c2c([N+](=O)[O-])nn(-c3ccc4c(c3)OCCO4)n2O)cc1,29.7,23.6,1.7,3.2,22.3,/
O=C(O)c1cccc2c1Cc1cc([N+](=O)[O-])ccc1-2,/,/,-0.4,114.9*,/,/
COc1ccc(Cl)cc1NC(=O)CN(C)C(C)C(=O)NC(=O)NC1CCCCC1 (stereo unspecified),31.8,6.6,-1.4,/,12.9,/
COc1ccc(NC(=O)N(CCC(C)C)C(C)c2ccccn2)c(OC)c1 (stereo unspecified),48.2,-15.6,-1.2,-18.8,41.2*,20.4
CCN(CC)C(=O)C1=C(C)N(CCCOC)C(=O)C(CC(=O)NCCc2ccccn2)C1 (stereo unspecified),/,/,-0.8,/,/,/
Cc1ccc(OCC(=O)OCC(=O)NC2CCCCCC2)cc1C,/,/,-1.1,/,/,/
CNC(=O)C[C@H]1C(=O)N(c2ccc(Br)cc2)C[C@@H]1C,/,/,0.0,/,/,/
Cn1c(=O)n(C)c2cc(N3CCCCC3)c(NC(=O)c3cccc(Cl)c3)cc21,32.1,2.9,0.3,-31.5,42.0*,-15.3
O=C(/C=C/c1cccnc1)c1ccc(F)c(F)c1,33.2,17.8,8.3,5.5,40.1*,26.5
NC(=O)C1CCN(C2CC(=O)N(c3ccc(F)c(Cl)c3)C2=O)CC1 (stereo unspecified),45.4,34.7,-1.8,104.0*,53.2*,50.3*
CCN(CC)C(=O)c1ccc(/C=C/c2c[nH]c3ccccc23)[n+](C)c1,14.4,-13.4,-3.9,-22.5,1.6,/
Cc1cc(C)n(CCCNC(=O)c2ccc(S(=O)(=O)NCc3ccco3)cc2)n1,0.0,-6.7,3.3,/,5.1,/
O=C(CCN1CCc2ccccc2CC1)c1ccc2c(c1)OCCO2,13.8,24.3,0.8,-14.8,78.7*,22.2
O=S(=O)(NC1CC2CCC1C2)c1ccc(Br)cc1 (stereo unspecified),22.9,-125.2,-4.0,107.9*,9.7,/
CCCCCCCCCCCCN1[C@@H](CC(=O)O)c2cc(F)ccc2S1(=O)=O,27.8,2.7,-4.7,-3.5,33.1,/
COc1ccc(-c2cc(=O)c(C(=O)c3ccc(C)cc3)n[nH]2)cc1,38.9,1.9,0.0,-48.2,0.3,/
CCCCCCN1C(=O)CC(NC(=O)OCC2c3ccccc3-c3ccccc32)C/C=C\C1C(C)C (stereo unspecified),38.0,9.8,-0.4,1.4,16.6,/
COc1cccc(C(=O)N2N=C(c3cccc(OC)c3)CC2(O)C(F)(F)F)c1 (stereo unspecified),35.0,21.1,0.8,14.4,40.2*,-23.4
